# Inconclusive results are not listed. The source made the active and inactive calls. The calls were made as follows, unless noted: active = hit-call score of the fitted dose curve at least 0.9, where 1 is the maximum; inactive = score below 0.9.
# Tests used:
# [1] = CCTE_Shafer_MEA_acute_cross_correlation_area: CCTE's Neural Acute Assay for Area of Cross Correlation, Shafer Lab (AID 2284024);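 also: area under pooled inter-electrode spike cross-correlation near zero lag as percent change from own baseline; curves fitted for loss of cross-correlation area so actives lower synchrony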;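 as to outcome: rat primary cortical neuron networks on 48-well MEA at DIV 13 or 15 with 40 min exposure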
# In short: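 Percent change in well-wide cross-correlation area (window around zero lag) between 40 min baseline and 40 min post-compound recordings, 37 C; rat cortical cultures on MEA at DIV 13 or 15, dosed 0.03-40 uM, wells needing >/= 10 active electrodes.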
# [2] = CCTE_Shafer_MEA_acute_cross_correlation_HWHM: CCTE's Neural Acute Assay for Cross Correlation at Half Width at Half Maximum, Shafer Lab (AID 2284026);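 also: percent change per well from pre-dose baseline in spike cross-correlogram half width; hits are a decrease in cross-correlogram half width relative to DMSO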;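 as to outcome: spontaneous network firing of rat primary cortical neurons on multiwell microelectrode arrays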
# In short: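 Per-well percent change in cross-correlogram half width at half maximum, derived from 40-min recordings before and after compound (0.03-40 uM) at 37 C. Cultures were rat cortical neurons, DIV 13 or 15, with adaptive spike detection at 8x rms.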
# [3] = CCTE_Shafer_MEA_acute_synchrony_index: CCTE's Neural Acute Assay for Synchrony, Shafer Lab (AID 2284027);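 also: network synchrony index of spontaneous spiking in primary rat cortical neurons on MEAs; fitted for loss of signal so actives lower synchrony relative to DMSO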
# In short: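 The synchrony index is taken as percent change per well between a 40 min baseline and a 40 min recording with compound (0.03–40 uM), at 37C. Rat cortical cultures on multiwell MEAs at DIV 13 or 15, spike threshold 8× rms noise.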
# [4] = target: Estrogen receptor (Homo sapiens) (UniProt P03372); assay: CCTE_Deisenroth_AIME_384WELL_LUC_Active: CCTE's 384-well Estrogen Receptor Transactivation Assay with AIME metabolic competence (ERTA luciferase; metabolism positive), Deisenroth Lab (AID 2284030; active = hit-call score of the fitted dose curve at least 0.9, where 1 is the maximum)
# Chain of Estrogen receptor (Homo sapiens) (P03372 whole entry, looked up): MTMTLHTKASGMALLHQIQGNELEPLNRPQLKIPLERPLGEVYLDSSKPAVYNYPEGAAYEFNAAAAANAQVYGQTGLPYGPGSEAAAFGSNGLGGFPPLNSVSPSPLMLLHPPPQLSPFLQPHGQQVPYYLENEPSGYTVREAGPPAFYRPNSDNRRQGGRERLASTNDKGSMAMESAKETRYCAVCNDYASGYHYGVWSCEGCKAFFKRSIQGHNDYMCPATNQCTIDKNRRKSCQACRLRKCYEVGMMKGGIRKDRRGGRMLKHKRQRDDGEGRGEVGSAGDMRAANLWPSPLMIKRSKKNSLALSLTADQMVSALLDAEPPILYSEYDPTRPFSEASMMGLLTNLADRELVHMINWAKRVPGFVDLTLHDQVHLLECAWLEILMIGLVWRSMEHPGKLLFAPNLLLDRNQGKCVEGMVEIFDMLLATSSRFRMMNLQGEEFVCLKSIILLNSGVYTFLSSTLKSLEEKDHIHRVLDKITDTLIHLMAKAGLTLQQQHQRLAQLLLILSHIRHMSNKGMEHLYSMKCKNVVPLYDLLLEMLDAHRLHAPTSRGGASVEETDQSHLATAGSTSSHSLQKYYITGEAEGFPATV
# In short: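 VM7Luc4E2 breast cells were given, for 24 hours, medium pre-incubated for 2 hours with parent chemical (0.002-200 uM, 10 concentrations) and alginate-encapsulated phenobarbital/beta-naphthoflavone-induced rat hepatic S9. Luciferase gain of signal was fitted against 17beta-estradiol; n=4 or more.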
# [5] = CCTE_Deisenroth_AIME_384WELL_CTox_Active: Cytotoxicity Assessment (CTOX) in CCTE's 384-well Estrogen Receptor Transactivation Assay with AIME metabolic competence (metabolism positive), Deisenroth Lab (AID 2284037; active = hit-call score of the fitted dose curve at least 0.9, where 1 is the maximum;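 also: chemicals first conditioned 2 h by alginate-bound induced rat liver S9 before cells; activity means signal loss indicating cell death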)
# In short: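 VM7Luc4E2 breast cells received medium pre-incubated 2 h with chemical over alginate microspheres holding induced male Sprague Dawley rat liver S9; viability read 24 h later by protease-substrate fluorescence. Loss of signal, bidirectional fit, 0.002–200 uM.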
# [6] = target: Estrogen receptor (Homo sapiens) (UniProt P03372); assay: CCTE_Deisenroth_AIME_384WELL_LUC_Inactive: CCTE's 384-well Estrogen Receptor Transactivation Assay without AIME metabolic competence (ERTA luciferase; metabolism negative), Deisenroth Lab (AID 2284038; active = hit-call score of the fitted dose curve at least 0.9, where 1 is the maximum;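 also: hits raise estrogen receptor luciferase signal so potencies reflect agonists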)
# In short: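 VM7Luc4E2 ER transactivation, luciferase bioluminescence after 24 h, using medium pre-incubated 2 h with S9-free alginate microspheres. Concentrations 0.002–200 uM; gain of signal fitted relative to 17beta-estradiol.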
# [7] = target: Estrogen receptor (Homo sapiens) (UniProt P03372); assay: CCTE_Deisenroth_AIME_384WELL_LUC_Shift: CCTE's 384-well Estrogen Receptor Transactivation Assay with AIME metabolic competence data shift (ERTA luciferase; difference in metabolism positive and negative), Deisenroth Lab (AID 2284041);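 also: shift is response with S9 minus without S9 so positive means metabolism raised ER signal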
# In short: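 Here, parent compounds undergo 2 h phase I metabolism by PB/BNF-induced rat S9 before 24 h transactivation in VM7Luc4E2 cells; the curve models S9-positive minus S9-negative response over a 10-point series.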
# [8] = target: Estrogen receptor (Homo sapiens) (UniProt P03372); assay: CCTE_Deisenroth_AIME_96WELL_LUC_Active: CCTE's 96-well Estrogen Receptor Transactivation Assay with AIME metabolic competence (ERTA luciferase; metabolism positive), Deisenroth Lab (AID 2284023; active = hit-call score of the fitted dose curve at least 0.9, where 1 is the maximum)
# In short: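 Metabolism-positive mode: induced rat hepatic S9 in alginate microspheres conditions test solutions (0.002 - 200 uM, 10 points) for 2 hours. VM7Luc4E2 ER luciferase reporter cells then exposed 24 h; positive-direction fit against 17beta-estradiol, n=4 typical.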
# [9] = target: Estrogen receptor (Homo sapiens) (UniProt P03372); assay: CCTE_Deisenroth_AIME_96WELL_LUC_Inactive: CCTE's 96-well Estrogen Receptor Transactivation Assay without AIME metabolic competence (ERTA luciferase; metabolism negative), Deisenroth Lab (AID 2284025; active = hit-call score of the fitted dose curve at least 0.9, where 1 is the maximum)
# In short: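 Metabolism-negative arm: chemicals (0.002–200 uM, 10 points) incubated 2 h with alginate-water microspheres, then medium moved onto VM7Luc4E2 cells for 24 h luciferase read-out. Positive direction vs 17beta-estradiol; n≥4 experiments.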
# [10] = CCTE_Deisenroth_AIME_96WELL_CTox_Active: Cytotoxicity Assessment (CTOX) in CCTE's 96-well Estrogen Receptor Transactivation Assay with AIME metabolic competence (metabolism positive), Deisenroth Lab (AID 2284028; active = hit-call score of the fitted dose curve at least 0.9, where 1 is the maximum)
# In short: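 Cytotoxicity in VM7Luc4E2 breast cells after 24 h exposure to medium from a 2 h metabolic pre-incubation with induced rat hepatic S9 in alginate microspheres; fluorescent live-cell protease readout, 10-point series 0.002–200 uM, n=4.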
# [11] = CCTE_Deisenroth_AIME_96WELL_CTox_Inactive: Cytotoxicity Assessment (CTOX) in CCTE's 96-well Estrogen Receptor Transactivation Assay without AIME metabolic competence (metabolism negative), Deisenroth Lab (AID 2284029; active = hit-call score of the fitted dose curve at least 0.9, where 1 is the maximum)
# In short: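 Metabolism-negative mode: alginate-water lids without rat S9, 2 h pre-incubation of 10-point series (0.002 - 200 uM). Conditioned medium on VM7Luc4E2 cells 24 h; loss of fluorescent live-cell protease signal marks cytotoxicity.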
# [12] = CCTE_Shafer_MEA_dev_firing_rate_mean: CCTE's Neural Network Formation Assay for Mean Firing Rate, Shafer Lab (AID 2284031);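 also: curve fitted for loss of firing so AC50 reflects decreased mean firing rate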
# In short: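 Spike frequency (spikes/recording length, averaged over active electrodes) was recorded on days 5, 7, 9 and 12 and collapsed to AUC; rat cortical cultures received compound continuously over 12 days of network development.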
# [13] = CCTE_Shafer_MEA_dev_per_burst_spike_percent: CCTE's Neural Network Formation Assay for Percent of Spikes in a Burst, Shafer Lab (AID 2284032);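 also: fitted as a decrease in burst spike percentage below DMSO baseline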
# In short: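 Value is trapezoidal AUC over recordings on days 5, 7, 9 and 12 of the well-mean fraction of spikes falling in single-electrode bursts; rat cortical cultures exposed continuously from plating, treatment renewed DIV 5 and 9, fitted downward against DMSO.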
# [14] = CCTE_Shafer_MEA_dev_active_electrodes_number: CCTE's Neural Network Formation Assay for Number of Active Electrodes, Shafer Lab (AID 2284040; active = hit-call score of the fitted dose curve at least 0.9, where 1 is the maximum;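 also: potency for loss of active electrodes versus DMSO so lower counts are hits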)
# In short: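 Counts electrodes per well firing at least 5 spikes/min, recorded on days 5, 7, 9 and 12 in rat cortical cultures dosed continuously from plating (treatment refreshed DIV 5, 9). Value is the area under the curve over recordings, fitted downward relative to DMSO.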
# [15] = CCTE_Shafer_MEA_dev_burst_rate: CCTE's Neural Network Formation Assay for Burst Rate, Shafer Lab (AID 2284042);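 also: potency for loss of burst rate below DMSO control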
# In short: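 Rat primary cortical cultures on PEI/laminin MEA; compound from plating, re-dosed at DIV 5, 9 media change. Single-electrode bursts/recording length, well mean of active electrodes; AUC over DIV 5–12 recordings; loss-of-signal vs DMSO.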
# [16] = CCTE_Shafer_MEA_dev_bursting_electrodes_number: CCTE's Neural Network Formation Assay for Number of Bursting Electrodes, Shafer Lab (AID 2284043; active = hit-call score of the fitted dose curve at least 0.9, where 1 is the maximum;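 also: potency is for loss of bursting electrodes relative to DMSO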)
# In short: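 Counted: electrodes with burst rate ≥1 per 2 min in each well. Cells: primary rat cortex, 1.5 x 10^5/well, on 16-electrode MEA wells. Exposure: DIV 0–12, compound renewed DIV 5 and 9. Recording days 5, 7, 9, 12; AUC vs DMSO baseline.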
# [17] = CCTE_Shafer_MEA_dev_per_burst_interspike_interval: CCTE's Neural Network Formation Assay for Burst Interspike Interval, Shafer Lab (AID 2284044);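 also: potency for a decrease of within-burst interspike interval below DMSO level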
# In short: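 Mean interspike interval within single-electrode bursts, averaged over bursting electrodes, from rat cortical cultures on MEA plates recorded on days 5, 7, 9 and 12. Continuous compound exposure from plating; trapezoidal AUC fitted downward relative to DMSO.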
# [18] = CCTE_Shafer_MEA_dev_burst_duration_mean: CCTE's Neural Network Formation Assay for Mean Burst Duration, Shafer Lab (AID 2284045);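 also: curve fitted for loss meaning shorter burst duration than DMSO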
# In short: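 Network-formation assay in primary rat cortical neurons; treatment spans twelve days of development. Mean burst duration per well is integrated by trapezoidal AUC and fitted in the loss-of-signal direction against DMSO baseline.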
# [19] = CCTE_Shafer_MEA_dev_interburst_interval_mean: CCTE's Neural Network Formation Assay for Mean Interburst Interval, Shafer Lab (AID 2284046);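 also: well-mean interburst interval of bursting electrodes as AUC over four recording days; curve fitted for decrease in interburst interval relative to DMSO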
# In short: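 Rat cortical neurons, 1.5 x 10^5 cells/well, 48-well MEA; compound from day 0 through DIV 12, media and treatment renewed DIV 5/9. Recordings DIV 5, 7, 9, 12; well-mean interburst interval → trapezoidal AUC, loss direction vs DMSO.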
# [20] = CCTE_Shafer_MEA_dev_inter_network_spike_interval_mean: CCTE's Neural Network Formation Assay for Mean Inter-network Spike Interval, Shafer Lab (AID 2284047)
# In short: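 Primary rat cortical neurons on PEI-coated 48-well MEAs (16 electrodes/well) were exposed from plating day 0 to DIV 12, with dosing renewed at DIV 5 and 9. Recordings at DIV 5, 7, 9, 12 were collapsed by trapezoidal AUC, loss-of-signal fit vs DMSO.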
compound,measurement,setting,value
Cc1cc(Cc2ccc(N)c(C)c2)ccc1N,outcome,[1],inactive
same,AC50,[2],26 µM (active)
same,AC50,[3],20 µM (active)
O=C1OC(c2ccc(O)cc2)(c2ccc(O)cc2)c2ccccc21,outcome,[1],inactive
same,outcome,[2],inactive
same,AC50,[3],28.5 µM (active)
CC(C)COC(=O)CCCCC(=O)OCC(C)C,outcome,[1],inactive
same,outcome,[2],inactive
same,outcome,[3],inactive
NC(=Nc1ccccc1)Nc1ccccc1,outcome,[1],inactive
same,AC50,[2],20 µM (active)
same,outcome,[3],inactive
CN(C)C(=O)NC1(c2ccccc2)CCN(CC[C@@]2(c3ccc(F)c(F)c3)CN(C(=O)c3ccccc3)CCO2)CC1,outcome,[1],inactive
same,AC50,[2],20 µM (active)
same,outcome,[3],inactive
CCc1cc(C2=C(C(=O)O)N(c3ccccc3C(F)(F)F)S(=O)(=O)c3ccccc32)cc2c1OCO2,outcome,[1],inactive
same,outcome,[2],inactive
same,outcome,[3],inactive
CCCC(=O)O,outcome,[1],inactive
same,outcome,[2],inactive
same,outcome,[3],inactive
O=C(O)CN(CC(=O)O)CC(=O)O,outcome,[1],inactive
same,outcome,[2],inactive
same,outcome,[3],inactive
same,AC50,[4],28.5 µM (active)
same,outcome,[5],inactive
same,AC50,[6],28.8 µM (active)
same,AC50,[7],233 µM (active)
Cc1ccc(C(C)(C)C)c(O)c1,outcome,[1],inactive
same,AC50,[2],11.8 µM (active)
same,outcome,[3],inactive
same,outcome,[4],inactive
same,outcome,[5],inactive
same,outcome,[6],inactive
same,outcome,[7],inactive
CCCCC(CC)COP(=O)(OCC(CC)CCCC)OCC(CC)CCCC (stereo not given),outcome,[1],inactive
same,outcome,[2],inactive
same,outcome,[3],inactive
CCN(CC)CCOc1ccc(C(=C(Cl)c2ccccc2)c2ccccc2)cc1,outcome,[1],inactive
same,outcome,[2],inactive
same,outcome,[3],inactive
Oc1ccc(O)cc1,AC50,[8],50.2 µM (active)
same,outcome,[1],inactive
same,AC50,[9],71.8 µM (active)
same,outcome,[2],inactive
same,outcome,[3],inactive
same,outcome,[10],inactive
same,outcome,[11],inactive
O=C(N[C@@H](c1ccccc1)[C@@H]1CCCCN1)c1cccc(C(F)(F)F)c1Cl,AC50,[1],1.99 µM (active)
same,AC50,[2],9.13 µM (active)
same,AC50,[3],5 µM (active)
CC(N)=O,outcome,[1],inactive
same,outcome,[2],inactive
same,outcome,[3],inactive
Cc1ccc(-c2cc(C(F)(F)F)nn2-c2ccc(S(N)(=O)=O)cc2)cc1,outcome,[1],inactive
same,AC50,[2],20 µM (active)
same,outcome,[3],inactive
CC(C)NCC(O)c1ccc(O)c(O)c1 (stereo not given),outcome,[1],inactive
same,outcome,[2],inactive
same,outcome,[3],inactive
same,AC50,[5],106 µM (active)
CN(C)C(=O)NC1(c2ccccc2)CCN(CCC[C@]2(c3ccc(Cl)c(Cl)c3)CCCN(C(=O)c3ccccc3)C2)CC1,AC50,[1],0.00118 µM (active)
same,AC50,[2],8.86 µM (active)
same,AC50,[3],6.12 µM (active)
Nc1nc(=S)c2[nH]cnc2[nH]1,outcome,[1],inactive
same,AC50,[2],32.2 µM (active)
same,AC50,[3],3.98 µM (active)
same,outcome,[5],inactive
same,outcome,[7],inactive
OCC(CO)n1cnc(-c2ccc(F)cc2)c1-c1ccnc(Oc2ccccc2)n1,AC50,[1],3.9 µM (active)
same,outcome,[2],inactive
same,outcome,[3],inactive
CSc1ccc(Oc2ccc(S(N)(=O)=O)cc2CN(C)C)cc1C,outcome,[1],inactive
same,AC50,[2],31.7 µM (active)
same,AC50,[3],31.3 µM (active)
same,outcome,[4],inactive
same,outcome,[5],inactive
same,outcome,[6],inactive
same,outcome,[7],inactive
C/C=C/c1ccc(OC)cc1,outcome,[1],inactive
same,outcome,[2],inactive
same,outcome,[3],inactive
same,outcome,[5],inactive
c1ccc2occc2c1,outcome,[1],inactive
same,outcome,[2],inactive
same,outcome,[3],inactive
same,outcome,[4],inactive
same,outcome,[5],inactive
same,outcome,[6],inactive
same,outcome,[7],inactive
Cc1cc(SC2=C(O)C[C@@](CCc3ccc(N)cc3)(C(C)C)OC2=O)c(C(C)(C)C)cc1CO,AC50,[1],20 µM (active)
same,outcome,[2],inactive
same,outcome,[3],inactive
COC(=O)[C@H]1[C@H]2C[C@@H]3c4[nH]c5cc(OC)ccc5c4CCN3C[C@H]2C[C@@H](OC(=O)c2cc(OC)c(OC)c(OC)c2)[C@@H]1OC,outcome,[1],inactive
same,AC50,[2],20 µM (active)
same,AC50,[3],4.97 µM (active)
same,AC50,[12],2.8 µM (active)
same,AC50,[13],5.76 µM (active)
same,AC50,[14],5.24 µM (active)
same,AC50,[15],5.23 µM (active)
same,AC50,[16],3.34 µM (active)
same,AC50,[17],3.76 µM (active)
same,AC50,[18],2.43 µM (active)
same,AC50,[19],3.27 µM (active)
same,outcome,[20],inactive
COc1ccc(OC(F)(F)F)cc1CN[C@H]1CCCN[C@H]1c1ccccc1,outcome,[1],inactive
same,AC50,[2],3.09 µM (active)
same,outcome,[3],inactive
CC1=C(C)S(=O)(=O)CCS1(=O)=O,outcome,[1],inactive
same,outcome,[2],inactive
same,outcome,[3],inactive
same,outcome,[4],inactive
same,AC50,[5],172 µM (active)
same,outcome,[7],inactive
Cc1c(C)c2c(c(C)c1O)CCC(C)(COc1ccc(CC3SC(=O)NC3=O)cc1)O2 (stereo not given),outcome,[1],inactive
same,AC50,[2],29.7 µM (active)
same,AC50,[3],35.5 µM (active)
CN(C)CCCN1c2ccccc2Sc2ccc(Cl)cc21,AC50,[2],31.5 µM (active)
same,AC50,[3],32.2 µM (active)
S=c1[nH]c2ccccc2s1,outcome,[10],inactive

# Source: PubChem BioAssay (EPA / NIEHS)
